Data taken from article PMC4336329 (PLoS ONE, 2015).
Hit rate of the full screen: of about 310,000 compounds, about 2,200 (0.71%) showed an effect of 50% or more. The effect is printed as a negative number. Shown is part of a subset that was picked to be rich in strong results.

The molecules below were run against human ether-à-go-go-related gene (hERG) potassium channel (human, UniProt Q12809) (assay: primary screen, population patch clamp on CHO cells stably expressing hERG; higher = less effect of the substance).
human ether-à-go-go-related gene (hERG) potassium channel, sequence (Q12809 whole entry, looked up): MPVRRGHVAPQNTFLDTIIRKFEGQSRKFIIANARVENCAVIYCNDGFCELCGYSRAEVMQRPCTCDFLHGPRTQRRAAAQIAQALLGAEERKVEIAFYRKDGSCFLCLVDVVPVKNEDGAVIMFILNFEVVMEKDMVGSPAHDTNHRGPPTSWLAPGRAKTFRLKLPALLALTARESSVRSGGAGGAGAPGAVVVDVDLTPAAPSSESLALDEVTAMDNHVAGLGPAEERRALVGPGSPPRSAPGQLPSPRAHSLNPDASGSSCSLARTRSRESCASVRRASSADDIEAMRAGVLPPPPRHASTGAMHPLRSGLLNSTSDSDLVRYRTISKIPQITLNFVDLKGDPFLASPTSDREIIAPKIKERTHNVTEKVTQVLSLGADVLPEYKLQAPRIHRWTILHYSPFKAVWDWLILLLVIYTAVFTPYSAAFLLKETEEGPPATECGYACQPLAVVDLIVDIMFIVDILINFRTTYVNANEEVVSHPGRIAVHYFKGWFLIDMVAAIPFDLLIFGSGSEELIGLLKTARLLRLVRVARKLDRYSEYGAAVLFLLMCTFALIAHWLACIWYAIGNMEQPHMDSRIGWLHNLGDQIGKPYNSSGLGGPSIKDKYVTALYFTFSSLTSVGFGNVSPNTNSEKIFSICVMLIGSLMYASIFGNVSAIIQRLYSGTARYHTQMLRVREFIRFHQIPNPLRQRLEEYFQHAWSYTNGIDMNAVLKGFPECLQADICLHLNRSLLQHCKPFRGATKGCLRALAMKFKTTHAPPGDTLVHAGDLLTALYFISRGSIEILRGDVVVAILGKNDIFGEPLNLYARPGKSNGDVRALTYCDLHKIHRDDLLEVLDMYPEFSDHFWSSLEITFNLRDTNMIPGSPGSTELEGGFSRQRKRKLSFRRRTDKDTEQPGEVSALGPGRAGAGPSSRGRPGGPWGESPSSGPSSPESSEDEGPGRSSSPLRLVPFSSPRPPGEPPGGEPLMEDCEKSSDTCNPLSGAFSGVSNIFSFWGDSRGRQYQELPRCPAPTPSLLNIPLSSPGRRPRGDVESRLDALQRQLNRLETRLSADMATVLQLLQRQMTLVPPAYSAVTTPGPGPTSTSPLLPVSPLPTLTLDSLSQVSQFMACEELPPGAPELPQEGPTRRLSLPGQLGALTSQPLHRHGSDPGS

| SMILES | hERG current change (%, negative = inhibition) at 1uM |
| --- | --- |
| CCNc1nc(N2CCCC2)nc(N2CCCC2)n1 | 0.687% |
| CCOc1ccc(-n2c(SCC(=O)Nc3nccs3)nnc2-c2ccoc2C)cc1 | -35.1% |
| Cc1ccc(P(=S)(c2ccc(C)o2)N2CCOCC2)o1 | 3.25% |
| CC(=O)c1ccc(NC(=O)C(C)N(C)CC(=O)Nc2ccccc2Cl)cc1 (stereo not shown) | 14.4% |
| COC(=O)C1=C(N)Oc2cc(N(C)C)ccc2C1c1ccccc1OC (stereo not shown) | -84.1% |
| COc1ccc(C(=O)C2CCN(C(=O)c3ccc(F)cc3)CC2)cc1 | 2.02% |
| O=C(Nc1ccc2c(c1)OCCO2)C1CCN(C(=O)c2ccc([N+](=O)[O-])cc2)CC1 | -16.3% |
| COc1ccc(Cl)cc1S(=O)(=O)Oc1ccc(NC(C)=O)cc1 | -58.8% |
| CN1CCN(C2=C(Cl)C(=O)N(CCc3ccccc3)C2=O)CC1 | 17.7% |
| CCOc1ccc(N(CC(=O)NCc2ccccc2)S(=O)(=O)c2ccc(C)cc2)cc1 | 6.54% |
| CCOC(=O)CC1(NC(=O)c2cc(COc3cccc(OC)c3)on2)CCCCC1 | 10.3% |
| CCN1CCN(C(c2ccc(OC)cc2)c2nnnn2Cc2ccc3c(c2)OCO3)CC1.Cl (stereo not shown) | -17.4% |
| CCC(=O)c1ccc(OCC(O)CN2CCN(c3ccc(F)cc3)CC2)cc1 (stereo not shown) | -15.1% |
| O=C(O)C1CC(=O)N(Cc2ccc3c(c2)OCO3)C1 (stereo not shown) | 6.73% |
| COc1ccc(NC(=O)CSc2nnc(Cn3cnc([N+](=O)[O-])n3)n2C)cc1 | 12.5% |
| Nc1ccccc1SCC1CSc2nc3ccccc3c(=O)n21 (stereo not shown) | -7.26% |
| COc1cccc(/C=C/c2nc3c(cnn3-c3ccccc3)c(=O)[nH]2)c1 | 9.85% |
| COc1ccc(CCNC(=O)c2cc3c(=O)n4ccccc4nc3n(CC3CCCO3)c2=N)cc1OC (stereo not shown) | -90.3% |
| COc1ccc(-c2cc(C)no2)cc1S(=O)(=O)N(C)c1ccc(C)cc1 | 4.37% |
| COc1ccc(N2CCN(CC(O)COc3ccc(F)cc3)CC2)cc1.Cl (stereo not shown) | -47.8% |
| CCCCc1cc(=O)oc2cc(C)cc(OCC(=O)NCc3ccncc3)c12 | -73.8% |
| Cc1ccc(-c2nc(N3CCN(C)CC3)c3ccccc3n2)cc1.Cl | 3.62% |
| CCn1c(=O)c(C(=O)CN2CCN(Cc3ccc4c(c3)OCO4)CC2)c(N)n(Cc2ccccc2)c1=O | -67.4% |
| COc1ccc(NS(=O)(=O)c2ccc(/C=C/C(=O)O)cc2)cc1S(=O)(=O)N1CCOCC1 | 10.7% |
| CO/N=C/c1ccc(N2CCN(C(=O)c3ccc(C)cc3)CC2)c([N+](=O)[O-])c1 | -67.2% |
| CN1CCN(C(=O)/C(=C/c2cccc([N+](=O)[O-])c2)NC(=O)c2ccccc2)CC1 | -46.5% |

| SMILES | hERG current change (%, negative = inhibition) at 1uM |
| --- | --- |
| CSc1ccc(C(=O)C2CCCN(CCCn3cccn3)C2)cc1 (stereo not shown) | -78.3% |
| Cc1cc(C)c[n+](CC(=O)c2c(C)cc(C)c([N+](=O)[O-])c2C)c1.[Br-] | -52.7% |
| Cl.OC(COCc1ccc2c(c1)OCO2)CN1CCN(Cc2ccccc2)CC1 (stereo not shown) | -8.65% |
| COc1ccc(NC(=O)C(=O)NCCN2CCN(C(=O)c3ccc(C)cc3)CC2)cc1 | -28.6% |
| COc1ccc(-n2c(C)c3c(OC)cccc(=O)c3c2C)cc1 | 0.316% |
| CC(=O)Nc1ccc2c(c1)nc(CCN1CCC(C)CC1)n2C | 12.4% |
| O=C(COC(=O)C1CCN(C(=O)c2ccc(Cl)cc2)CC1)Nc1ccccc1F | -11.5% |
| O=C(CCNS(=O)(=O)c1ccccc1F)N1CCN(Cc2ccccc2)CC1 | 8.79% |
| CCOC(=O)N1CCN(C(=O)CSc2ccc3nnc(-c4ccccn4)n3n2)CC1 | 2.22% |
| COc1ccc(CNC(=O)C2CCN(C(=O)c3cccc(Cl)c3)CC2)cc1 | -3.93% |
| N=c1c(C(=O)NCc2ccco2)cc2c(=O)n3ccccc3nc2n1C1CCCC1 | -82.2% |
| CC(C)(C)SCCNC(=O)c1ccc(Cl)c([N+](=O)[O-])c1 | 8.24% |
| CCNC(=O)c1ccc(NC(=O)CC2SC(N3CCCCC3)=NC2=O)cc1 (stereo not shown) | -1.11% |
| Cc1ccc(C(=O)N/C(=C\c2ccc(F)cc2)C(=O)NCCCn2ccnc2)cc1 | -85.1% |
| CCN(CC)CCN(C(=O)C1=COCCO1)c1nc2cc3c(cc2s1)OCO3.Cl | -63.3% |
| O=C(CN1C(=O)c2cccnc2Oc2ccc(Cl)cc21)Nc1ccc(F)cc1 | 14.1% |
| COc1ccc(S(=O)(=O)Nc2ccc(Cc3ccncc3)cc2)cc1OC | 7.28% |
| CCCCCn1cc(C(=O)C(=O)N2CCOCC2)c2ccccc21 | 7.53% |
| Cc1c(Cl)cccc1-c1ccc(C(=O)N2CCN(c3ccc([N+](=O)[O-])cc3)CC2)o1 | -1.98% |
| CCCCN(C)CCN1C(=O)C2C(C(=O)Nc3ccc(OC)cc3)C3C=CC2(O3)C1C(=O)NC1CCCCC1 (stereo not shown) | 3.44% |
| COC(=O)c1scc(C)c1-n1ccc(C(=O)C(=O)N(C)C)c1 | 9.29% |
| CCC(=O)c1ccc(OCC(O)Cn2nc(C)c(C(C)=O)c2C)cc1 (stereo not shown) | 4.75% |
| CC1(c2ccc3ccccc3c2)NC(=O)N(CC(=O)Nc2ncccc2O)C1=O (stereo not shown) | 14.4% |
| Cc1nn(C)c(=O)c(N)c1-c1cc(-c2ccc(Cl)c(Cl)c2)n[nH]1 | 12.9% |
| COc1cc2c(cc1OC)[C@H](Cc1ccc(O)cc1)NCC2 | 10.8% |
| CC(=O)c1ccc(NC(=O)CSc2n[nH]c(-c3cccnc3)n2)cc1 | 14.1% |
